Results filed as inconclusive are left out. A number with no mark means an inactive call. Calls of active or inactive are those of the source. The call rests on the fitted dose curve; in most records, active means well fitted inhibition curve with a large enough effect; inconclusive means small, poorly fitted or top-dose-only effect; inactive means no such curve, though single readings can be large or run the other way.
The molecules below were run against Retinaldehyde dehydrogenase 3 (Homo sapiens) (UniProt P47895) (assay: qHTS for Inhibitors of the Aldehyde Dehydrogenase Family (ALDH1A3) Confirmatory screens (AID 2061311; further: nearly all actives have a fitted effect of over 60% in size)). Details: ALDH inhibition qHTS; series mostly up to 46 µM; activity change, negative = inhibition: at the top concentration.
On the % scale 0 is the no-effect control and ±100 the full control effect; potency means the concentration at half of the fitted maximal effect.

| Compound | activity change, negative = inhibition [%] | outcome | Potency |
| --- | --- | --- | --- |
| COc1ccccc1-c1ccc2ncc(Nc3cccc(O)c3)n2n1 | -17.9 |  |  |
| COc1ccc(-c2ccccc2C(=O)NCc2ccccn2)nn1 | -5.34 |  |  |
| N#Cc1cccc(C(=O)Nc2ccc([C@H]3OCC(=O)N(C4CCOCC4)[C@@H]3CO)cc2)c1 |  | inactive |  |
| Cn1c(Oc2cccc(Cl)c2)nc2c1c(=O)n(Cc1ccccc1Cl)c(=O)n2C |  |  | 31.6 µM (active) |

Reference: PubChem BioAssay (NCATS)
